In all, about 25,000 sequences were measured (“ln(normalized median fluorescence intensity)”: median about 9.7, highest 2% from about 11 on). The sample as a whole holds a higher share of the highest values than the screen did.
test system: PfAP2-HC AP2 domain (GST-tagged); test: gcPBM binding intensity (ln(normalized median fluorescence intensity)); higher = stronger DNA binding
How it was run: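 Binding intensity is defined as the maximum Masliner-normalised natural-log median intensity across replicate spots for either probe orientation. It was measured on an Agilent 4 × 180k array of primer-extended double-stranded 36-bp intergenic genomic probes and negative controls, to which GST-tagged P. falciparum DNA-binding domains made in E. coli were applied for 1 h in 1× PBS with 1% milk, 0.2 mg/ml BSA, 0.5% salmon testes DNA and 0.03% Triton X-100. Detection was by Alexa488 anti-GST antibody and scanning at 488 nm.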

Sequence	gcPBM binding intensity (ln)
TGGGAATAAAAACACACACACACACCGATATATATA [CACACA_site5875]	11.3
TAAATATATAAATACACACAAACATACATATATATA [CACACA_site4050]	10.1
ATAGACAGCGCACAAACACACAAACACGCACGCACA [CACACA_site6349]	10.2
AAAAAAATTAAACACACACACACATATATATATATA [CACACA_site4718]	11.5
AAATTAATAAGTCACACACACATATATAATATATAT [CACACA_site799]	10.4
TAAATATATATATGGTGTACCATTTTGGGTTAATAT [XGTACX_site2706]	9.54
AAATATAAAGTGCACACACACAAAAAAAGAAAAAAA [CACACA_site6452]	10.2
AATATGTACAGACATACACACATATTTATATTTATA [CACACA_site6694]	9.88
AAAAATAAATAAGACACACACAAAAAAAAAAAAAAA [CACACA_site1432]	9.87
ATATACTTTTTTTTTTTTTTTTTAACGTTATTTATG [CACACA_negctrl_site1277]	9.64
TATAGAAGCATTCACACACACACATACATACACATA [CACACA_site1466]	10.6
GGATTTATTATATATACACACATACATATATATATA [CACACA_site8669]	9.88
TTTATTTATTAATACACACACACACCCCCACAAAAT [CACACA_site240]	11.4
AAATTGGGGCTTGTTACACACTTAGTGCGAGTTCTA [CACACA_site582]	9.75
ATTGTCAAAACACGCACACACATATACATAATAACA [CACACA_site1742]	11.1
TAAAGAATATTATAAACACACACTTTATAAAGAATT [CACACA_site114]	9.91
TTTTCTTGACCTATTATTCTTCTCATAGTATAATAT [GTGCAC_negctrl_site641]	9.62
ACAGTATATTAAAAAATACACACGTATTATATCTAC [CACACA_site2640]	9.83
AAGTAAAATAAGTATACACACATAAATATATATATA [CACACA_site685]	10.1
GGTGATAATAAGCATACACACACACCCAAAAAAAAA [CACACA_site8137]	10.2
TTTATTAATAGACACACACACACACGCAAAATAAAA [CACACA_site6255]	11.2
AAAAAAAAAAAAAACACACACACAAGAGTATATAAA [CACACA_site6580]	11.1
TAACAATATCTAGATACACACACATATCTCTCAATC [CACACA_site8122]	10.4
AATAAATTGAAACACACACACACATATATATATATA [CACACA_site848]	11.2
TGTTTTTAAAAAAAAAAAAAATCACACCGGCAGGTA [CACACA_negctrl_site1437]	9.49
TATTTTTCTTTATTGGTACACACGAAAAAAAAATTG [CACACA_site3054]	9.53
AATAAATATAAATACACACCCATATATATATATATA [CACACA_site5436]	9.67
ATGTAACATAGGAAATGTACATATAAATATAATTTA [XGTACX_site6452]	9.77
AAACAAAAAAAATAAGCACACATATATATATATATA [CACACA_site8173]	9.7
